In publication PMC5515408, “Sequence-specific DNA binding by MYC/MAX to low-affinity non-E-box motifs”:
In all, about 4,500 sequences were measured (“log2 normalized fluorescence”: median about -0.34, highest 2% from about 3.3 on). Shown is part of a subset that was picked to be rich in the highest values.

Each sequence was assayed against MAX:MAX (p21) (human, UniProt P61244-2 1-151) (assay: protein-binding microarray (anti-MAX antibody); PBM: 15 mM Tris-HCl pH 7.5, 100 mM KCl, 0.075% NP40, 7.5 mM beta-mercaptoethanol, 375 ng/ul BSA, 8 ng/ul poly(dA-dT):(dA-dT), 550 ng complex, 60 min, room tempe; high values mean tight binding). Details: protein: recombinant; tags: 6xHis; chain copies: 2; label: 3' end of printed strand (linker) attached to glass slide; dsDNA, one strand shown.
In short: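 Recombinant His-tagged human MYC:MAX or MAX:MAX dimers (550 ng, expressed in E. coli) were incubated for 60 min at room temperature in Tris-KCl buffer, pH 7.5, with NP40, BSA and poly(dA-dT) competitor. The custom Agilent glass array held ~5000 unique 12-nt sequences, each spotted in triplicate and made double-stranded by primer extension. Bound protein was detected with anti-MAX and secondary antibodies and scanned at 543 nm. Binding is reported as log2 normalized fluorescence.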

MAX:MAX (p21), sequence (P61244 other isoform, or with tags, fused parts or gaps): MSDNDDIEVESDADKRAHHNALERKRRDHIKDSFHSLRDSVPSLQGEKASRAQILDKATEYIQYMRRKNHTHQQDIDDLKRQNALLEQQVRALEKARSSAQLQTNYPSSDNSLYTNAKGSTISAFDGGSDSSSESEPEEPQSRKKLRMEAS

Row | Sequence | binding signal
1 | CCGGCCGACACGTGCTATTAATAGCTAAGATTACTATATCGACG | 3.18 log2 normalized fluorescence
2 | CCGGCTGACACGTGCACTTAATAGCTAAGATTACTATATCGACG | 3.13 log2 normalized fluorescence
3 | CCGGCTGACACGCGGTCTTAATAGCTAAGATTACTATATCGACG | 3.32 log2 normalized fluorescence
4 | CCGGCTGACGCCTAGTATTAATAGCTAAGATTACTATATCGACG | -0.368 log2 normalized fluorescence
5 | CCGGCAGACACTTTGTATTAATAGCTAAGATTACTATATCGACG | 0.324 log2 normalized fluorescence
6 | CCGGCTACTATGCCATGTTAATAGCTAAGATTACTATATCGACG | 0.457 log2 normalized fluorescence
7 | CCGGCTGCCACGACGTATTAATAGCTAAGATTACTATATCGACG | 1.79 log2 normalized fluorescence
8 | CCGGCTAATACGTGGTATTAATAGCTAAGATTACTATATCGACG | 1.49 log2 normalized fluorescence
9 | CCGGCTTACACGTGGTCTTAATAGCTAAGATTACTATATCGACG | 3.19 log2 normalized fluorescence
10 | CCGGCGGGCACGTGGTATTAATAGCTAAGATTACTATATCGACG | 3.35 log2 normalized fluorescence
11 | CCGGCTGACACGTGATGTTAATAGCTAAGATTACTATATCGACG | 3.13 log2 normalized fluorescence
12 | CCGGCTGACACGTGCTGTTAATAGCTAAGATTACTATATCGACG | 3 log2 normalized fluorescence
13 | CCGGCTGAGATCACGTATTAATAGCTAAGATTACTATATCGACG | 0.425 log2 normalized fluorescence
14 | CCGGCTATTACGTGGTATTAATAGCTAAGATTACTATATCGACG | 1.27 log2 normalized fluorescence
15 | CCGGCTAACACGCGGTCTTAATAGCTAAGATTACTATATCGACG | 3.15 log2 normalized fluorescence
16 | CCGGCTGAACTACCGTATTAATAGCTAAGATTACTATATCGACG | -0.334 log2 normalized fluorescence
17 | CCGGCTGACACGTGGGGTTAATAGCTAAGATTACTATATCGACG | 3.36 log2 normalized fluorescence
18 | CCGGCTCACACGCGGTTTTAATAGCTAAGATTACTATATCGACG | 3.17 log2 normalized fluorescence
19 | CCGGCTGACAAAGTGTATTAATAGCTAAGATTACTATATCGACG | -0.349 log2 normalized fluorescence
20 | CCGGCTGCCATGTGGGATTAATAGCTAAGATTACTATATCGACG | 3.34 log2 normalized fluorescence

Row | Sequence | binding signal
21 | CCGGCTGACACGTTAGATTAATAGCTAAGATTACTATATCGACG | 2.59 log2 normalized fluorescence
22 | CCGGCTGACACGTGGAATTAATAGCTAAGATTACTATATCGACG | 3.16 log2 normalized fluorescence
23 | CCGGCTGAAACTCGGTATTAATAGCTAAGATTACTATATCGACG | -0.697 log2 normalized fluorescence
24 | CCGGCTGACACGTCGTTTTAATAGCTAAGATTACTATATCGACG | 1.92 log2 normalized fluorescence
25 | CCGGCTGATAGTGGGTATTAATAGCTAAGATTACTATATCGACG | -0.372 log2 normalized fluorescence
26 | CCGGCTGACAACTTGTATTAATAGCTAAGATTACTATATCGACG | -0.311 log2 normalized fluorescence
27 | CCGGCTGACACTTGGTTTTAATAGCTAAGATTACTATATCGACG | 0.395 log2 normalized fluorescence
28 | CCGGCTGACACGTGGTCTTAATAGCTAAGATTACTATATCGACG | 3.21 log2 normalized fluorescence
29 | CCGGCTGAGACGCCGTATTAATAGCTAAGATTACTATATCGACG | -0.749 log2 normalized fluorescence
30 | CCGGCTGAAGTTATGTATTAATAGCTAAGATTACTATATCGACG | -0.594 log2 normalized fluorescence
31 | CCGGCTGATCAGAGGTATTAATAGCTAAGATTACTATATCGACG | -0.421 log2 normalized fluorescence
32 | CCGGCTAGCACGTGGTATTAATAGCTAAGATTACTATATCGACG | 3.44 log2 normalized fluorescence
33 | CCGGCGTACACGTGGTCTTAATAGCTAAGATTACTATATCGACG | 3.35 log2 normalized fluorescence
34 | CCGGCTGACATGTGGTTTTAATAGCTAAGATTACTATATCGACG | 2.98 log2 normalized fluorescence
35 | CCGGCTTGCACTTGGTATTAATAGCTAAGATTACTATATCGACG | 0.423 log2 normalized fluorescence
36 | CCGGCTAACACGTGGTTTTAATAGCTAAGATTACTATATCGACG | 3.27 log2 normalized fluorescence
37 | CCGGCTGACCCATGGTATTAATAGCTAAGATTACTATATCGACG | 2.08 log2 normalized fluorescence
38 | CCGGCTGACGCGTGGTTTTAATAGCTAAGATTACTATATCGACG | 3.21 log2 normalized fluorescence
39 | CCGGCTGCCATGTGGTTTTAATAGCTAAGATTACTATATCGACG | 3.15 log2 normalized fluorescence
40 | CCGGCCTGCACGTGGTATTAATAGCTAAGATTACTATATCGACG | 3.26 log2 normalized fluorescence

Row | Sequence | binding signal
41 | CCGGCTTTCACTTGGTATTAATAGCTAAGATTACTATATCGACG | -0.636 log2 normalized fluorescence
42 | CCGGCTGAGCACTGGTATTAATAGCTAAGATTACTATATCGACG | -0.181 log2 normalized fluorescence
43 | CCGGCTCGCACGTGGTATTAATAGCTAAGATTACTATATCGACG | 3.41 log2 normalized fluorescence
44 | CCGGCTGCCACGTGGTATTAATAGCTAAGATTACTATATCGACG | 3.42 log2 normalized fluorescence
45 | CCGGCTGACACGTGGAGTTAATAGCTAAGATTACTATATCGACG | 2.99 log2 normalized fluorescence
46 | CCGGCCAACACGTGGTATTAATAGCTAAGATTACTATATCGACG | 3.22 log2 normalized fluorescence
47 | CCGGCCTACACGTGGTGTTAATAGCTAAGATTACTATATCGACG | 3.19 log2 normalized fluorescence
48 | CCGGCTGACCGCGTGTATTAATAGCTAAGATTACTATATCGACG | 3.4 log2 normalized fluorescence
49 | CCGGCTGTCACGTGGAATTAATAGCTAAGATTACTATATCGACG | 3.19 log2 normalized fluorescence
50 | CCGGCGCTCACGTGGTATTAATAGCTAAGATTACTATATCGACG | 3.34 log2 normalized fluorescence
51 | CCGGCTGACACGTGGGCTTAATAGCTAAGATTACTATATCGACG | 3.35 log2 normalized fluorescence
52 | CCGGCGTTCACGTGGTATTAATAGCTAAGATTACTATATCGACG | 3.37 log2 normalized fluorescence
53 | CCGGCCGACATGTGGTGTTAATAGCTAAGATTACTATATCGACG | 3.43 log2 normalized fluorescence
54 | CCGGCTGACACACGGTCTTAATAGCTAAGATTACTATATCGACG | 1.84 log2 normalized fluorescence
55 | CCGGCTTCCACGTGGTATTAATAGCTAAGATTACTATATCGACG | 3.13 log2 normalized fluorescence
56 | CCGGCTGACACGTGATATTAATAGCTAAGATTACTATATCGACG | 3.05 log2 normalized fluorescence
57 | CCGGCTGACACGTGCGCTTAATAGCTAAGATTACTATATCGACG | 3.16 log2 normalized fluorescence
58 | CCGGCTGAAGACGGGTATTAATAGCTAAGATTACTATATCGACG | -0.654 log2 normalized fluorescence
59 | CCGGCTAACACGTAGTATTAATAGCTAAGATTACTATATCGACG | 1.92 log2 normalized fluorescence
